Measured values as given in the supplement of paper PMC10849652.
Of roughly 7,900 targets only a part is listed; those with a hit were picked by preference. About 0.6% of all pairs of compound and target were hits. A number with no mark means an inactive call.

Key:
Test in all cases: log2 fold change, soluble protein after heating vs DMSO (PISA); higher = thermal stabilisation; K562 cells, 10 uM, 30 min; active = over 0.2 and 3.5 SD of the protein, either way, in both replicates (recomputed)
IRAK-1-4 Inhibitor I = compound: C1COCCN1CCN2C3=CC=CC=C3N=C2NC(=O)C4=CC(=CC=C4)[N+](=O)[O-] [IRAK-1-4 Inhibitor I]
Method in brief: (§1)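 Thermal stability values are relative to control samples and come from duplicates. They are expressed as log2 fold changes. For measurement, K562 cells (2×10^6 cells/mL) received 10 μM compound for 30 min, and aliquots were heated for 3 min over 48°C-58°C, pooled, and extracted at 4°C in PBS with 0.5% NP-40. Soluble protein, the supernatant after 21,000xg for 90 min, was quantified by TMTpro 16plex LC-MS/MS with equalised channel sums.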

ibrutinib = compound: C=CC(=O)N1CCC[C@@H](n2nc(-c3ccc(Oc4ccccc4)cc3)c3c(N)ncnc32)C1 [ibrutinib]
Method in brief: as §1

[1] = compound: CC(=O)c1cnc2ccc(-c3cc(Cl)c(O)c(Cl)c3)nc2c1N[C@H]1CC[C@H](CN(C)C)CC1
Method in brief: as §1

ralimetinib = compound: CC(C)(C)Cn1c(N)nc2ccc(-c3[nH]c(C(C)(C)C)nc3-c3ccc(F)cc3)nc21 [ralimetinib]
Method in brief: as §1

[2] = compound: CC(C)(O)CC(=O)NCCn1ccc2ncnc(Nc3ccc(Oc4cccc(C(F)(F)F)c4)c(Cl)c3)c21
Method in brief: as §1

[3] = compound: CC(C)C1=C2N=C(C=C(N2N=C1)NCC3=CC=CC=C3)NCCCCCCN
Method in brief: as §1

[4] = compound: CC(C)C[C@@H](C=O)NC(=O)[C@H](CC(C)C)NC(=O)[C@H](CC(C)C)NC(=O)OCc1ccccc1
Method in brief: as §1

pinometostat = compound: CC(C)N(C[C@H]1O[C@@H](n2cnc3c(N)ncnc32)[C@H](O)[C@@H]1O)[C@H]1C[C@@H](CCc2nc3cc(C(C)(C)C)ccc3[nH]2)C1 [pinometostat]
Method in brief: as §1

[5] = compound: CC1=C(C(CC(=O)N1)C2=CC=C(C=C2)C(F)(F)F)C(=O)NC3=C(C=C4C(=C3)C=NN4)F
Method in brief: as §1

[6] = compound: CC1=C(C2=C(C=C1)C(=O)C3=CC=CC=C3N2CCCN)C
Method in brief: as §1

[7] = compound: CC1=C(C=C(C=C1)NC(=O)C2=CC(=CC=C2)C(C)(C)C#N)NC3=CC4=C(C=C3)N=CN(C4=O)C
Method in brief: as §1

[8] = compound: CC1=C(C=C(C=C1)NC(=O)C2=CC(=CC=C2)N(C)C)NC(=O)C3=CC=C(C=C3)O
Method in brief: as §1

[9] = compound: CC1=CC=C(C=C1)SC2=C3C=C(SC3=CN=C2)C(=O)N
Method in brief: as §1

[10] = compound: CC1=NC(=CC=C1)C2=C(N=C(N2)C(C)(C)C)C3=CC4=NC=CN=C4C=C3
Method in brief: as §1

Nexturastat A = compound: CCCCN(Cc1ccc(C(=O)NO)cc1)C(=O)Nc1ccccc1 [Nexturastat A]
Method in brief: as §1

vemurafenib = compound: CCCS(=O)(=O)Nc1ccc(F)c(C(=O)c2c[nH]c3ncc(-c4ccc(Cl)cc4)cc23)c1F [vemurafenib]
Method in brief: as §1

[11] = compound: CCCS(=O)(=O)Nc1ccc(F)c(C(=O)c2c[nH]c3ncc(Cl)cc23)c1F
Method in brief: as §1

[12] = compound: CCCc1cc(C)[nH]c(=O)c1CNC(=O)c1cc(-c2ccnc(N3CCN(C)CC3)c2)cc2c1cnn2C(C)C
Method in brief: as §1

givinostat = compound: CCN(CC)Cc1ccc2cc(COC(=O)Nc3ccc(C(=O)NO)cc3)ccc2c1 [givinostat]
Method in brief: as §1

barasertib = compound: CCN(CCCOc1ccc2c(Nc3cc(CC(=O)Nc4cccc(F)c4)[nH]n3)ncnc2c1)CCOP(=O)(O)O [barasertib]
Method in brief: as §1

Chain of UniProt Q5R3I4 (Q5R3I4 whole entry, looked up): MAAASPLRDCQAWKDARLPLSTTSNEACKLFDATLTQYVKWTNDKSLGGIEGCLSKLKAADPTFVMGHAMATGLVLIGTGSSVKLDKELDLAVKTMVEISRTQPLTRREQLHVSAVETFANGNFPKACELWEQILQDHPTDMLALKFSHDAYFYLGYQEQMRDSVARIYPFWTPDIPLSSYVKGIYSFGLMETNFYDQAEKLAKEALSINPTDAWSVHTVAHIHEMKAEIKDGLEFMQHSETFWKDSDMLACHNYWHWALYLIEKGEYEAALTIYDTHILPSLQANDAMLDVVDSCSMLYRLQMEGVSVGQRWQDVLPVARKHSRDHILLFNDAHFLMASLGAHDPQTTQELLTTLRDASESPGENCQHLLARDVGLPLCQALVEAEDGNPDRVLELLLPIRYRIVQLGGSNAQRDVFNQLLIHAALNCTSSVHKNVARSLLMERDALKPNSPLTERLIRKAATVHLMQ
Chain of UniProt Q8WVY7 (Q8WVY7 whole entry, looked up): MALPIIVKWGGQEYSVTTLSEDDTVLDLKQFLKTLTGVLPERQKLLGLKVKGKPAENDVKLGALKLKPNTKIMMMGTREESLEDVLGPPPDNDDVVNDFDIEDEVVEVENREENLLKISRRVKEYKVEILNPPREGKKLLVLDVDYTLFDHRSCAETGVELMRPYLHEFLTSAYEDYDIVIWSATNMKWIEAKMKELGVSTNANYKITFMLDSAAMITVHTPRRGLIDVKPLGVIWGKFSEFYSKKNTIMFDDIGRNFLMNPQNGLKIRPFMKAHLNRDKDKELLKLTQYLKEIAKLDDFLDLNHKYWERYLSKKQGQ
Chain of UniProt Q93009 (Q93009 whole entry, looked up): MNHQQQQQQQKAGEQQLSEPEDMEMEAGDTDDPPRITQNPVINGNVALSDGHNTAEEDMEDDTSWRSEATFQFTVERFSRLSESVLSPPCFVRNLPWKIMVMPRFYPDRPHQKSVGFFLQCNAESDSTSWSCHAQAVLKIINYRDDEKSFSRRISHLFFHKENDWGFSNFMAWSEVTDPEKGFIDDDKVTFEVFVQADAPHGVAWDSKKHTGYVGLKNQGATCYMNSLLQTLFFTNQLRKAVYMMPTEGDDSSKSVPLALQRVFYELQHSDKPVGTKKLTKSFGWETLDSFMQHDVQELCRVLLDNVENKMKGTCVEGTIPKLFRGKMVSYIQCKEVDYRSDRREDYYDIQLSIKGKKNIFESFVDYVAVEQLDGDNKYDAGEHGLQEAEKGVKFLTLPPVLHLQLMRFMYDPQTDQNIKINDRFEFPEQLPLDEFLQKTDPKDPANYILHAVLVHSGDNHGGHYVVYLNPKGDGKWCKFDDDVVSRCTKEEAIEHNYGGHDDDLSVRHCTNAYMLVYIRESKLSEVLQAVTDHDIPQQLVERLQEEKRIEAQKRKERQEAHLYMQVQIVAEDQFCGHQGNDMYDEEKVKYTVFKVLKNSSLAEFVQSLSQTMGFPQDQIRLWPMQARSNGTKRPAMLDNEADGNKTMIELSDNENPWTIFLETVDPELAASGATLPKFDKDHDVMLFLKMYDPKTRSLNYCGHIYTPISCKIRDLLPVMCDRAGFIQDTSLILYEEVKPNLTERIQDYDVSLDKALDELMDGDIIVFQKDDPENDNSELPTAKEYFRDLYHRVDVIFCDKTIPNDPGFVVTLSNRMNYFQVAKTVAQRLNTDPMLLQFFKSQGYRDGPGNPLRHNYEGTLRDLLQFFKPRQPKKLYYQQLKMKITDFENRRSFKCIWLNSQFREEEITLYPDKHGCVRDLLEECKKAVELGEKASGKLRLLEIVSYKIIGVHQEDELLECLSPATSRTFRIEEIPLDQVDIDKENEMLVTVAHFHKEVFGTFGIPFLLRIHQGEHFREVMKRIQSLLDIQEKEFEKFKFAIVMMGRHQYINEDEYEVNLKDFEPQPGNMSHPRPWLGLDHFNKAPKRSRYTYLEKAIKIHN
Chain of UniProt O75717 (O75717 whole entry, looked up): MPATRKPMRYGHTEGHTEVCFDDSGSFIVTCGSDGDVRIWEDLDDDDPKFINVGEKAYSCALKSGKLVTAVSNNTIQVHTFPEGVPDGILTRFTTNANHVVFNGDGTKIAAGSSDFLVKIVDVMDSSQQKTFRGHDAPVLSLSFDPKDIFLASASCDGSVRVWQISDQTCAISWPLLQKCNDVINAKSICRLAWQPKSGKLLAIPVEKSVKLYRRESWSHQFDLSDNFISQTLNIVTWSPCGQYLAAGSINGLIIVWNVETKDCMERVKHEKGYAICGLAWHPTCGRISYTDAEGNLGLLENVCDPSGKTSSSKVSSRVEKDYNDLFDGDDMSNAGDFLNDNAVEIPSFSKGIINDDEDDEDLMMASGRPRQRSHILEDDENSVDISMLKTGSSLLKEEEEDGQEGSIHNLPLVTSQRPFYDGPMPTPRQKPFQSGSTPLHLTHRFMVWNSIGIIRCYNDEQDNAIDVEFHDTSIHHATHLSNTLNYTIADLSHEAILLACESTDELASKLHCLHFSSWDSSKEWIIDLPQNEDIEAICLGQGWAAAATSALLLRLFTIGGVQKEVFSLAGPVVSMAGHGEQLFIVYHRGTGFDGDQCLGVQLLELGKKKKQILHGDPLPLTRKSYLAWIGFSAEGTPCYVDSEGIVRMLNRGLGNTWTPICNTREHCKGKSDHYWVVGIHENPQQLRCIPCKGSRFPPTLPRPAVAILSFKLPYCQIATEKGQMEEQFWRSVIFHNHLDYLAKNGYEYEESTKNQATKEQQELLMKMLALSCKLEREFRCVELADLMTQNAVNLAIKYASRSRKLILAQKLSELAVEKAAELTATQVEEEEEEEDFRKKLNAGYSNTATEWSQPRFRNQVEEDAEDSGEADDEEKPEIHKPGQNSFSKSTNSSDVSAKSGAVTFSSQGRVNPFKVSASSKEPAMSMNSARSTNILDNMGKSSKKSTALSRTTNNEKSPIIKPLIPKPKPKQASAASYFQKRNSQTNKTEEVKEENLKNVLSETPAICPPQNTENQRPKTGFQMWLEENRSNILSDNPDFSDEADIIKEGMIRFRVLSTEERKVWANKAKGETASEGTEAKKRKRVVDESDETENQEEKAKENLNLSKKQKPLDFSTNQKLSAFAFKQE
Chain of UniProt P49754 (P49754 whole entry, looked up): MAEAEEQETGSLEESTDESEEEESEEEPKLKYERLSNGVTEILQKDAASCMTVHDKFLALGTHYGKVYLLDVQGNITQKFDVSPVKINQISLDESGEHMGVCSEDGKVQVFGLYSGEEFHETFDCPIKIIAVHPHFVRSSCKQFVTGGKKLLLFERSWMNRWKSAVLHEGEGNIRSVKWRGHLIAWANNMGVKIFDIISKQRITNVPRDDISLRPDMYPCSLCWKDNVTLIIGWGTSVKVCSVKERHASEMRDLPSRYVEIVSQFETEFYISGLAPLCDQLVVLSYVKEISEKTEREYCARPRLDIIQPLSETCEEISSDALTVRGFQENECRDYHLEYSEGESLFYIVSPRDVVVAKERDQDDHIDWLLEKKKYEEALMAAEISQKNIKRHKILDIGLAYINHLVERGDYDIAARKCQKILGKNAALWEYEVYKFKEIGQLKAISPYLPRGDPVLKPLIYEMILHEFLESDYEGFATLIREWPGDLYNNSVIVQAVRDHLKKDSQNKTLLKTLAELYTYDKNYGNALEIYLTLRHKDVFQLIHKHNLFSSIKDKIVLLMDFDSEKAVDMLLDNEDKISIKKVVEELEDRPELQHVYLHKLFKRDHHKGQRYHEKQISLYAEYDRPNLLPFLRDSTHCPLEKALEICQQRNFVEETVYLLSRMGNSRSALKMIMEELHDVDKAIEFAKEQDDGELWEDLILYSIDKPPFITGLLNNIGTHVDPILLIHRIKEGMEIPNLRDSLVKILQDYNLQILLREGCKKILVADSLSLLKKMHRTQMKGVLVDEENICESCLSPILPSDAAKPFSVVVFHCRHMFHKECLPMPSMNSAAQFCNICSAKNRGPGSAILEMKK
Chain of UniProt O14787 (O14787 whole entry, looked up): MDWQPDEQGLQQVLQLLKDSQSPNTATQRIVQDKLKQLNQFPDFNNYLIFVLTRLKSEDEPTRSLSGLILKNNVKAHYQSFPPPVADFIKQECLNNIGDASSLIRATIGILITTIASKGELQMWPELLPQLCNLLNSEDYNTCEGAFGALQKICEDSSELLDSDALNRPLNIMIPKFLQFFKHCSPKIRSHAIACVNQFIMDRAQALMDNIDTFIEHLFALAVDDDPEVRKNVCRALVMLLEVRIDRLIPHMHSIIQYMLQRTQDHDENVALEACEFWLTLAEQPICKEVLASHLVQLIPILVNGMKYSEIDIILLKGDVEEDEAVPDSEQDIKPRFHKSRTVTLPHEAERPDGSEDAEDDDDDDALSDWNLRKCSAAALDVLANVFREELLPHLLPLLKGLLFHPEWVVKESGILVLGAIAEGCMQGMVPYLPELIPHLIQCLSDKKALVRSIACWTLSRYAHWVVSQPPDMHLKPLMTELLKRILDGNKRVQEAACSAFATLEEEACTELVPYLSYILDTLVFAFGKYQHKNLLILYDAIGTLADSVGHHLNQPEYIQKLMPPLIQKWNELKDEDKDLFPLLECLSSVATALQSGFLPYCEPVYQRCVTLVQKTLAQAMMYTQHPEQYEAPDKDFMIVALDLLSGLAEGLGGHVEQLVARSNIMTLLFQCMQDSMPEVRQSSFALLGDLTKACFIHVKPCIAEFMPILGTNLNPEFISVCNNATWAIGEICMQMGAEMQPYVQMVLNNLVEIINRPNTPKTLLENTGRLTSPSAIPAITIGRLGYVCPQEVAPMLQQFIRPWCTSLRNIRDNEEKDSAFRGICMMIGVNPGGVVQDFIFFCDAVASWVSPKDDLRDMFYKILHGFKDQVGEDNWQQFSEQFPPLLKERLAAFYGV
Chain of UniProt Q8N4H5 (Q8N4H5 whole entry, looked up): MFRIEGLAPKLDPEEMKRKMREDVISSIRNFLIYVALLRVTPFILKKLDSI
Chain of UniProt Q969T4 (Q969T4 whole entry, looked up): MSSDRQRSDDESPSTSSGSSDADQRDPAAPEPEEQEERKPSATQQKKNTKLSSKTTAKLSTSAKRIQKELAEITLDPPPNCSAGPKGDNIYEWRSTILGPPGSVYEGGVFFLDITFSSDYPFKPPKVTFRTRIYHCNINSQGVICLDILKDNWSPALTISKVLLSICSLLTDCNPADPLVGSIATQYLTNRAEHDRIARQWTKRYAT

Target | log2 fold change (IRAK-1-4 Inhibitor I) | log2 fold change (ibrutinib) | log2 fold change [1] | log2 fold change (ralimetinib) | log2 fold change [2] | log2 fold change [3] | log2 fold change [4] | log2 fold change (pinometostat) | log2 fold change [5] | log2 fold change [6] | log2 fold change [7] | log2 fold change [8] | log2 fold change [9] | log2 fold change [10] | log2 fold change (Nexturastat A) | log2 fold change (vemurafenib) | log2 fold change [11] | log2 fold change [12] | log2 fold change (givinostat) | log2 fold change (barasertib)
WDHD1 (UniProt O75717) | -0.055 | 0.006 | -0.087 | -0.038 | -0.065 | -0.125 | 0 | -0.03 | -0.02 | -0.063 | 0.057 | -0.043 | 0.013 | 0.072 | -0.053 | 0.066 | 0.095 | 0.022 | 0.053 | 0.055
TMEM173 (UniProt Q86WV6) | 0.018 | -0.105 | 0.009 | 0.067 | -0.047 | -0.006 | 0.005 | 0.012 | 0.009 | 0.088 | -0.037 | -0.01 | -0.043 | -0.008 | -0.212 | 0.056 | -0.043 | -0.008 | -0.076 | 0.055
TOP2A isoform 4 (UniProt P11388) | -0.145 | 0.116 | 0.154 | 0.324 | 0 | -0.125 | 0.261 | 0.533 | 0.041 | -0.968 (active) | 0.081 | -0.006 | -0.083 | -0.094 | 0.234 | -0.213 | 0.042 | 0.182 | 0.207 | -0.054
UBE2E3 (UniProt Q969T4) | 0.106 | -0.059 | -0.027 | 0.069 | -0.046 | -0.08 | -0.039 | 0.096 | -0.019 | 0.066 | 0.028 | -0.059 | 0.053 | 0.08 | -0.098 | -0.013 | 0.08 | 0.022 | 0.116 | 0.013
VPS41 (UniProt P49754) | -0.002 | -0.033 | -0.019 | 0.052 | 0.019 | -0.383 (active) | 0.026 | 0.037 | 0.003 | 0.063 | 0.015 | 0.003 | 0.004 | -0.028 | 0.108 | -0.051 | 0.025 | -0.03 | -0.013 | -0.02
TOMM5 isoform 2 (UniProt Q8N4H5) | 0.037 | 0.01 | -0.033 | -0.099 | -0.048 | 0.221 | 0.036 | 0.148 | -0.004 | 0.003 | -0.009 | 0.367 | 0.005 | 0.084 | 0.025 | 0 | -0.011 | 0.141 | -0.029 | 0.03
XPO1 (UniProt O14980) | -0.013 | -0.045 | 0.011 | 0.018 | -0.196 | -0.282 (active) | -0.04 | -0.013 | -0.001 | -0.011 | 0.072 | -0.063 | 0.025 | 0.081 | -0.061 | 0.086 | 0.101 | -0.011 | 0.024 | 0.039
TRIP10 (UniProt Q15642) | 0.007 | 0.002 | 0.009 | 0.001 | 0 | -0.022 | 0.007 | -0.007 | -0.009 | -0.02 | 0.003 | -0.026 | -0.009 | -0.045 | 0.139 | 0.08 | 0.026 | -0.012 | -0.058 | 0.015
TNPO2 (UniProt O14787) | -0.088 | -0.023 | -0.051 | 0.027 | -0.138 | -0.339 (active) | -0.042 | 0.012 | 0.023 | -0.171 | 0.052 | -0.01 | 0.073 | 0.015 | 0.021 | 0.061 | 0.11 | 0.007 | 0.083 | 0.054
UBLCP1 (UniProt Q8WVY7) | -0.029 | -0.072 | -0.057 | -0.104 | -0.061 | -0.027 | 0.191 | 0.017 | -0.023 | -0.155 | -0.011 | -0.078 | -0.03 | 0.03 | 0.025 | 0.076 | 0.093 | -0.006 | 0.122 | 0.057
UBE4B isoform 4 (UniProt O95155) | 0.008 | -0.031 | 0.006 | 0.057 | -0.117 | -0.041 | 0.047 | 0 | 0.004 | -0.005 | 0.007 | -0.012 | 0.001 | 0.014 | -0.017 | 0.024 | 0.045 | -0.008 | 0.008 | 0.042
U2AF1 isoform 2 (UniProt Q01081) | -0.133 | 0.073 | -0.519 (active) | 0 | 0.042 | -0.083 | 0.022 | -0.04 | -0.062 | 0.169 | -0.011 | -0.078 | -0.01 | 0.091 | 0.011 | 0.074 | 0.071 | -0.009 | 0.022 | 0.009
TTC38 (UniProt Q5R3I4) | 0.129 | -0.048 | 0.023 | 0.017 | -0.204 | -0.06 | -0.195 | 0.027 | -0.081 | 0.801 (active) | -0.039 | 0.405 | 0.127 | 0.019 | 1.05 (active) | 0.031 | 0.012 | 0.141 | 0.938 (active) | 0.023
UGGT1 (UniProt Q9NYU2) | -0.011 | -0.027 | 0.001 | 0.001 | -0.028 | -0.007 | -0.038 | 0.028 | -0.003 | 0.023 | -0.001 | 0.004 | 0.001 | -0.018 | 0.014 | 0 | 0.003 | 0.024 | 0.02 | 0
USP7 (UniProt Q93009) | -0.102 | -0.021 | -0.078 | 0 | -0.172 | -0.198 | 0.012 | 0.024 | 0 | 0.17 | 0.054 | -0.046 | 0.007 | 0.012 | 0.015 | 0.036 | 0.068 | 0 | 0.083 | 0.073
TRAM1 (UniProt Q15629) | -0.036 | -0.051 | -0.032 | -0.014 | -0.016 | -0.889 (active) | 0.012 | -0.011 | 0.016 | 0.119 | 0.024 | -0.063 | -0.006 | 0.048 | 0.005 | 0.027 | 0.02 | -0.101 | 0.028 | 0.015
